Screening results: PubChem BioAssay, National Center for Advancing Translational Sciences (NCATS)
In the library only some 8.1% were active in any assay of this set; here they are far more common.
KB-3-1 cytotox = kills parental KB-3-1 adenocarcinoma cells | KB-3-1 viability, CellTiter-Glo ATP luminescence, 72 h | Potency, µM (top dose mostly 46.1 µM), actives largely listed as cytotoxic | hit rate 1.4% among 400,000 | AID 1347075; further: on the % scale 0 is the no-effect control and ±100 the full control effect; nearly all actives have a fitted effect of over 60% in size
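Cytotoxicity in the drug-sensitive parental line KB-3-1 was scored as loss of CellTiter-Glo luminescence following 72 h incubation with compound. Values come from curve fitting of normalized concentration-response data.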
SW480 rereplic = inducers of DNA re-replication in SW480 colon cancer cells; SW480 DNA re-replication, Hoechst DNA content imaging, 48 h; Potency, µM (highest dose often 46.1 µM), for the others: at the top dose re-replication activation, actives largely listed as activators; hit rate 1.8% among 340,000; further: % of control where 0% means no effect; nearly all actives have a fitted effect of over 55% in size
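250 cells/well; 23 nL cpd via pin tool; 48 hr, 37 C, 5% CO2; Hoechst 40 min; imager read of total nuclear intensity, ex 405/em 500-530 nm.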
MCF10A rerep = inducers of DNA re-replication in MCF 10A breast cells; hit rate 2.9% among 350,000; AID 624296; Potency, µM (highest dose often 46.1 µM), inactives show top-dose activity, positive = re-replication, usual class: activators; MCF 10A DNA re-replication, Hoechst nuclear intensity, 48 h; further: % of control where 0% means no effect; nearly all actives have a fitted effect of over 50% in size
KB-V1 cytotox = kills drug-selected multidrug resistant KB-V1 cells | KB-V1 MDR cells viability, CellTiter-Glo, 72 h | Potency, µM (top dose mostly 46.1 µM), usual class: cytotoxic | hit rate 3.4% among 400,000 | AID 1347076; further: on the % scale 0 is the no-effect control and ±100 the full control effect; nearly all actives have a fitted effect of over 60% in size
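Following 72 h at 37 degrees C with compound, KB-V1 cell viability was read by CellTiter-Glo luminescence, medium being phenol-red-free DMEM plus 10% FBS; concentration-response parameters came from normalized, curve-fitted qHTS data.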
ELG1 repair inh = inhibitors of ELG1-dependent DNA repair in HEK293T cells; HEK293T ELG1-luciferase reporter, luminescence, 16 h; DNA damage induced by 5-fluorouridine; Potency, µM (top dose mostly 46.1 µM), for the others: at the top dose activity change, negative = inhibition, hits mostly inhibitors; hit rate 2.3% among 330,000; AID 504467; further: on the % scale 0 is the no-effect control and ±100 the full control effect; nearly all actives have a fitted effect of over 55% in size
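Quantitative HTS, concentration-response format. 2,000 cells/well co-treated with 5-fluorouridine and compound, 16 hr in 5% CO2 at 37 °C; ONE-Glo luminescence read after 30 min.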
Starred values were filed as active, the others as inactive; ! = a repeat was not active; [ ] = dose if it differs, or a comment. The call rests on the fitted dose curve; in most records, active means well fitted curve in the direction sought with a large enough effect; inconclusive means small, poorly fitted or top-dose-only effect, or another doubt; inactive means no such curve, though single readings can be large; an effect the other way counts as inactive or inconclusive. Potency means the concentration at half of the fitted maximal effect.

Screening O=S(=O)(c1ccccc1)N1CCN=C1SCc1c(F)cccc1Cl returned SW480 rereplic 19%, MCF10A rerep 3% and ELG1 repair inh 1%.
For Cc1ccnc(Nc2nc(-c3c(C)nc4sccn34)cs2)c1 the results were KB-3-1 cytotox inconclusive, SW480 rereplic -10%, MCF10A rerep inconclusive, KB-V1 cytotox inconclusive and ELG1 repair inh 26µM*.
For Cc1cc2oc(=O)cc(CN3CCN(S(=O)(=O)c4ccc5c(c4)OCCO5)CC3)c2cc1C the results were KB-3-1 cytotox inactive, SW480 rereplic -2%, MCF10A rerep 1%, KB-V1 cytotox inactive and ELG1 repair inh inconclusive.
Screening COc1cc(O)c(C(CC(=O)N2CCC(Cc3ccccc3)CC2)c2ccc(OC)c(OC)c2)c(OC)c1 (stereo unspecified) returned KB-3-1 cytotox inactive and KB-V1 cytotox inconclusive.
COc1cc(/C=C2/SC(=O)NC2=O)ccc1OCc1ccccc1 was read as KB-3-1 cytotox inactive, SW480 rereplic 17%, MCF10A rerep 26µM*, KB-V1 cytotox inactive and ELG1 repair inh inconclusive.
`O=C(O)c1cccc(N2C(=O)c3ccc(Oc4ccc(Cl)cc4)cc3C2=O)c1` gave KB-3-1 cytotox inactive, SW480 rereplic -1%, MCF10A rerep inconclusive, KB-V1 cytotox inactive and ELG1 repair inh 12%.
C=CCOc1ccc(C=CC(=O)c2c(O)c(OC)c(OC)c(OC)c2OC)cc1 was read as KB-3-1 cytotox inconclusive, SW480 rereplic 18%, MCF10A rerep inconclusive and KB-V1 cytotox 5.8µM*.
COc1ccc(CN(C)C(=O)/C=C/c2ccc(S(=O)(=O)N3CCOCC3)cc2)cc1F was read as KB-3-1 cytotox inactive, SW480 rereplic -2%, MCF10A rerep 8%, KB-V1 cytotox inconclusive and ELG1 repair inh 23µM*.
For CCOC(=O)c1ccc(NC(=O)Nc2ccc3c(c2)OCCO3)cc1 the results were KB-3-1 cytotox inconclusive, SW480 rereplic 3%, MCF10A rerep -4%, KB-V1 cytotox 15µM* and ELG1 repair inh -20%.
CN1CCc2cccc3c2[C@H]1Cc1ccc(O)c(O)c1-3 was read as KB-3-1 cytotox inconclusive, SW480 rereplic 8.2µM*!, MCF10A rerep 2.9µM*, KB-V1 cytotox inconclusive and ELG1 repair inh 23µM*!.
Screening Cc1ccc2c(c1)cc(CN(Cc1cccnc1)C(=O)NCc1ccccc1)c1nnnn12 returned KB-3-1 cytotox inconclusive, SW480 rereplic 8%, MCF10A rerep 15%, KB-V1 cytotox 2.6µM* and ELG1 repair inh inconclusive.
`Cc1ccc(S(=O)(=O)N2CCCCC2)cc1NC(=O)CNC(C)c1ccc(Cl)c(Cl)c1` (stereo unspecified) gave KB-3-1 cytotox 15µM*, SW480 rereplic 22%, MCF10A rerep 1%, KB-V1 cytotox inactive and ELG1 repair inh -27%.
For Cc1ccc(C)c(S(=O)(=O)N2CCN(C(=O)CNC(=O)c3ccc4ccccc4c3)CC2)c1 the results were KB-3-1 cytotox inconclusive, SW480 rereplic inconclusive, MCF10A rerep inconclusive, KB-V1 cytotox 23µM* and ELG1 repair inh inconclusive.
Cc1oc(C(C)(C)C)cc1C(=O)Nc1ccc(C(=O)O)cc1 was read as KB-3-1 cytotox inactive, SW480 rereplic -4%, MCF10A rerep -10%, KB-V1 cytotox inactive and ELG1 repair inh inconclusive.
Screening O=C(CCN1CCOCC1)N1CCCC(Nc2cccc(F)c2)C1 (stereo unspecified) returned KB-3-1 cytotox inactive, SW480 rereplic 0%, MCF10A rerep 0%, KB-V1 cytotox inactive and ELG1 repair inh -3%.
CCN(CC(=O)Nc1ccc(NC(C)=O)cc1)C(=O)/C=C/c1cn(-c2ccccc2)nc1-c1ccc(F)cc1 was read as KB-3-1 cytotox inactive, SW480 rereplic -15%, MCF10A rerep 10%, KB-V1 cytotox inactive and ELG1 repair inh inconclusive.
Screening Oc1c(C(Nc2nccs2)c2ccc(C(F)(F)F)cc2)ccc2cccnc12 (stereo unspecified) returned KB-3-1 cytotox inconclusive, SW480 rereplic 1.3µM*, MCF10A rerep inconclusive, KB-V1 cytotox inconclusive and ELG1 repair inh 2.6µM*.
`CCOCCCNC(=O)/C=C1\Sc2ccccc2N(Cc2ccccc2F)C1=O` gave KB-3-1 cytotox inactive, SW480 rereplic inconclusive, MCF10A rerep 7.3µM*, KB-V1 cytotox inactive and ELG1 repair inh 13%.
Screening CN(C(=S)Nc1ccc(F)cc1)C1(c2ccccc2Cl)CCCCC1=O (stereo unspecified) returned KB-3-1 cytotox inactive, SW480 rereplic inconclusive, MCF10A rerep inconclusive, KB-V1 cytotox inconclusive and ELG1 repair inh 0%.
`COCCN1CC(=O)N(c2cccc(C)c2C)C(c2ccc(Cl)cc2)C1=O` (stereo unspecified) gave KB-3-1 cytotox inactive, SW480 rereplic -3%, MCF10A rerep 6%, KB-V1 cytotox inactive and ELG1 repair inh 2%.
`O=C(NNC(=S)NC(=O)c1ccccc1[N+](=O)[O-])c1ccccc1Cl` gave KB-3-1 cytotox inactive, SW480 rereplic 1%, MCF10A rerep 20%, KB-V1 cytotox inactive and ELG1 repair inh -9%.
For S=c1nc[nH]c2c1ncn2C1CCCO1 (stereo unspecified) the results were KB-3-1 cytotox 4.1µM*, SW480 rereplic -1%, MCF10A rerep inconclusive, KB-V1 cytotox inconclusive and ELG1 repair inh -11%.
Screening CCOc1nc(-c2ccccc2)ccc1-c1noc(COC)n1 returned KB-3-1 cytotox inactive, SW480 rereplic inconclusive, MCF10A rerep 24%, KB-V1 cytotox 23µM* and ELG1 repair inh inconclusive.
Screening COc1ccc(-c2cn(-c3ccc(C)cc3)c(S(=O)(=O)CC(=O)Nc3ccccc3)n2)cc1 returned KB-3-1 cytotox inactive and KB-V1 cytotox inactive.
Screening CN1CC=C2C(C#N)=C(N)C(C#N)(C#N)C(c3ccsc3)C2C1 (stereo unspecified) returned KB-3-1 cytotox inactive, SW480 rereplic -14%, MCF10A rerep -7%, KB-V1 cytotox inactive and ELG1 repair inh -6%.
For Cc1nc(NCCc2ccccc2)c2oc3ccccc3c2n1 the results were KB-3-1 cytotox inconclusive, SW480 rereplic 2%, MCF10A rerep -180%[0.0737 µM], KB-V1 cytotox 23µM* and ELG1 repair inh inconclusive.
`C=CCCC(=O)N1C[C@H]2CON(C)[C@H]2C[C@H]1c1cccc(Oc2ccccc2)c1` gave KB-3-1 cytotox inactive and KB-V1 cytotox inactive.
Screening COc1cc(OC)cc(C(=O)NNC(=S)Nc2ccc(S(N)(=O)=O)cc2)c1 returned KB-3-1 cytotox inactive, SW480 rereplic inconclusive, MCF10A rerep inconclusive, KB-V1 cytotox inactive and ELG1 repair inh 0%.
For COc1ccc(-c2cnc3c(NC=O)cc(-c4ccccc4)cn23)cc1OC the results were KB-3-1 cytotox 1.2µM* and KB-V1 cytotox 1.6µM*.
`CC(C)N1CC2=C(OC(N)=C(C#N)C2c2cccnc2)/C(=C/c2cccnc2)C1` (stereo unspecified) gave KB-3-1 cytotox inactive, SW480 rereplic -2%, MCF10A rerep 9%, KB-V1 cytotox inactive and ELG1 repair inh 13%.
N#Cc1c(NC(=S)NC(=O)c2ccccc2)sc2c1CCCCC2 was read as KB-3-1 cytotox inactive and KB-V1 cytotox inactive.
